From PubChem BioAssay
IL1B secr inh = blocks inflammasome-driven IL-1 beta release; THP-1 LPS/ATP IL-1B secretion, AlphaLISA, 16 h; stronger effect = lower value; activity change, % at 57.5 µM; 4.7% of 360,000 active; AID 743279; in the data active = activity change below about -50%; inconclusive = mostly about -30% to -49%
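Secreted IL-1B measured by AlphaLISA bead assay after 16 h compound exposure of THP-1 cells; compounds (final up to 57.5 uM) added 1 h before LPS (250 ng/mL) and ATP (1.25 mM) stimulation; lower signal means less secretion.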
HT1080NT lethal = kills 2HG-producing HT-1080-NT fibrosarcoma cells; HT-1080-NT fibrosarcoma viability, CellTiter-Glo ATP luminescence, 48 h; 1.6% of 360,000 active; AID 686970; Potency, µM (top dose mostly 46.1 µM), inactives show at the highest dose activity, negative = less viability, usual class: cytotoxic;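 note: NT is the 2HG producing partner of a matched IDH1 knockdown line; potency is the fitted concentration of half-maximal effect; 0% = DMSO-treated cells and -100% = media-only wells without cells; nearly all actives have a fitted effect of over 55% in size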
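Viability by CellTiter-Glo luminescence after 48 h compound exposure at 37C of HT-1080-NT cells (750/well, RPMI, 5% FBS). % activity scaled between DMSO wells and medium-only wells, then curve-fitted and categorized by curve class.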
KB-V1 MDR tox = kills drug-selected multidrug resistant KB-V1 cells; 3.4% of 400,000 active; KB-V1 MDR cells viability, CellTiter-Glo, 72 h; AID 1347076; Potency, µM (doses to about 46.1 µM), actives largely listed as cytotoxic; note: potency is the fitted concentration of half-maximal effect; nearly all actives have a fitted effect of over 60% in size
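Cells of the MDR subline KB-V1 are plated, dosed with compound at multiple concentrations, and incubated 72 h at 37 degrees C; CellTiter-Glo is then added and luminescence read after 10 min.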
KB-3-1 cytotox = KB-3-1 parental cell cytotoxicity; KB-3-1 viability, CellTiter-Glo ATP luminescence, 72 h; Potency, µM (top dose mostly 46.1 µM), hits mostly cytotoxic; 1.4% of 400,000 active; note: potency is the fitted concentration of half-maximal effect; nearly all actives have a fitted effect of over 60% in size
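Parental KB-3-1 viability, qHTS format: 72 h compound exposure, 37 °C; CellTiter-Glo; media-only wells and DMSO plates as controls; concentration-effect fits on corrected data.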
HT1080 IDH1KD tx = HT-1080 IDH1 knockdown cell toxicity (counter line); HT-1080 IDH1 knockdown viability, ATP luminescence, 48 h; Potency, µM (top dose mostly 46.1 µM), for the others: at the highest dose activity, negative = toxicity, actives largely listed as cytotoxic; 2% of 360,000 active; AID 686971;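 note: potency is the fitted concentration of half-maximal effect; 0% = DMSO wells and -100% = cell-free medium wells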
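Using the IDH1-knockdown HT-1080 line run in the same batch and compound series as the NT line, viability after 48 h at 37 °C was determined by CellTiter-Glo luminescence and expressed as % activity.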
* marks the source's active call; other numbers are inactive results; i = inactive; ? = inconclusive; nt = no result given; ! = not confirmed by another sample; [ ] = dose if it differs, or a comment. In the library only some 8.8% were active in any assay of this set; here they are far more common. Unless noted, calls come from the whole dose curve; as a rule, active = well fitted curve in the direction sought with a large enough effect; inconclusive = small, poorly fitted or top-dose-only effect, or another doubt; inactive = no such curve, though single readings can be large; an effect the other way counts as inactive or inconclusive. Unless noted, % is set by controls: 0 for no effect and ±100 for the full control effect.

SMILES | IL1B secr inh | HT1080NT lethal | KB-V1 MDR tox | KB-3-1 cytotox | HT1080 IDH1KD tx
CCn1nnnc1NCc1ccc(SC)cc1 | -77.5* | -0.3% | i | i | 7.1%
O=C(OCc1nnc(-c2ccc([N+](=O)[O-])cc2)o1)c1ccc(F)c(S(=O)(=O)N2CCOCC2)c1 | 21.2 | -5.4% | i | i | -5.9%
O=[N+]([O-])c1ccccc1/C=C\C=N\N1CCN(c2ccccc2)CC1 | -53.3* | 8.6% | i | i | -2.8%
CC(CCN1CCC(n2nccc2NC(=O)c2ccccc2Cl)CC1)c1ccccc1 (configuration not stated) | -4.5 | -2.8% | i | i | -10.7%
CC(=O)N(Cc1c(C)nn(-c2ccccc2)c1Cl)c1ccc(Cl)cc1 | 17.4 | -1.4% | ? | i | -9.9%
COC(=O)CN(C#N)c1nc(NC(C)C)nc(OC)n1 | -0.3 | -1.4% | i | i | -9.2%
NCCNC[C@@H]1COC2(CCCCCCCCCCC2)O1 | -68.3* | 14.6µM* | ? | i | ?
COc1ccccc1N(C)S(=O)(=O)c1ccc(C)c(C(=O)NCc2ccccn2)c1 | -16.5 | 0.2% | i | i | 11.0%
CCOC(=O)c1c(CN2CCNCC2)nc2ccc(Cl)cc2c1-c1ccccc1 | -64.2* | -16.1% | 23.1µM* | ? | ?
COc1ccc(Cl)cc1NC(=O)N1CCN(S(=O)(=O)c2ccc3c(ccn3C)c2)CC1 | nt | nt | i | i | nt
O=C(NC1CCCC1)C(c1ccsc1)N(Cc1ccccc1)C(=O)Cc1cccs1 (configuration not stated) | -22.3 | 2.8% | 4.61µM* | i | -13.6%
CCN(CC)S(=O)(=O)c1ccc(Cl)c(NC(=O)COc2ccc(OC)cc2)c1 | 5.3 | 7.3% | i | i | 1.6%
CCC(=O)NC(c1ccc(OC)c(OC)c1)c1cc(Cl)c2cccnc2c1O (configuration not stated) | -5.0 | ? | ? | 3.26µM*! | ?
CC(C)c1ccc(N2C(=O)CSC23C(=O)N(Cc2ccccc2)c2ccccc23)cc1 (configuration not stated) | nt | nt | 11.6µM* | ? | nt
CSCCC(NS(=O)(=O)c1ccccc1F)C(=O)N1CCCCCC1 (configuration not stated) | 0.3 | 0.4% | i | i | 0.0%
COc1ccc(N2CCN(C(=S)Nc3ccccc3)CC2)cc1 | -4.6 | -18.1% | i | i | -3.3%
Cc1ccccc1CN(CC(=O)Nc1cccc([N+](=O)[O-])c1)S(=O)(=O)c1ccc(Cl)cc1 | ? | ? | 5.8µM* | i | -21.9%
Nc1c(Cl)c(Cl)nc(C(=O)OCC(=O)N2CCCC2=O)c1Cl | 13.0 | 4.1% | ? | i | 5.8%
N#Cc1cnn2c1nc(N1CCCCC1)c1ccccc12 | 0.0 | -1.6% | 11.6µM* | ? | -3.9%
C[C@@H]1CC=C[C@H]2[C@H]1C(=O)N(Cc1ccccc1)[C@H]2c1cccc([N+](=O)[O-])c1 | 0.0 | -11.9% | i | i | -15.1%
O=S1(=O)N=C(Sc2cccc3cccnc23)c2ccccc21 | nt | nt | ? | 9.2µM* | nt
C=CCNC(=S)NNc1nc(Nc2ccccc2)nc(N2CCCCC2)n1 | -63.1* | -12.9% | i | i | 4.3%
C=C1C(O)[C@@H]2O[C@]3(CC[C@H](/C=C/C(C)[C@@H]4CC(C)=CC5(O[C@H](C[C@@](C)(O)CO)CCC5O)O4)O3)CC[C@H]2O[C@@H]1C(O)CC(C)[C@H]1OC2(CCCCO2)CCC1C (some centres not stated) | -100.4* | 1.16µM* | ? | 0.0206µM* | 0.82µM*
CCOC(=O)c1ccccc1NC(=O)CSc1cc(C)[nH]c(=O)n1 | nt | nt | i | i | nt
Cc1cc(C(=O)Nc2nc3c(s2)CCCC3)cs1 | ? | 6.31µM* | i | i | ?
SMILES | IL1B secr inh | HT1080NT lethal | KB-V1 MDR tox | KB-3-1 cytotox | HT1080 IDH1KD tx
COc1cccc(C(=O)Nc2ccc3c(cc2=O)[C@@H](NC(C)=O)CCc2cc(OC)c(OC)c(OC)c2-3)c1 | 54.6 | 5.8µM* | i | 2.91µM* | 4.61µM*
O=C(NCC(=O)N(c1ccc(F)cc1)C(C(=O)NC1CCCCC1)c1cccnc1)c1ccco1 (configuration not stated) | 9.3 | -12.4% | i | i | -7.7%
COc1cc(NC(=S)N2CCC(C(O)(c3ccccc3)c3ccccc3)CC2)cc(OC)c1 | -24.6 | -1.0% | i | i | 0.3%
Fc1cccc2sc(Nc3nc4ccccc4s3)nc12 | 0.0 | -11.6% | 20.6µM* | i | -10.2%
CC1Cc2cc(S(=O)(=O)NCCc3ccccc3)ccc2N1C(=O)C1CC1 (configuration not stated) | -2.0 | -2.2% | i | i | -12.5%
COCCn1c(SCc2nc3scc(-c4ccc(Cl)cc4)c3c(=O)[nH]2)nnc1-c1cccc(C)c1 | -15.7 | -28.3% | 5.17µM* | 20.6µM* | -5.6%
CCCCCCCCCc1nc2sc3c(c2c(=O)n1NC(=O)c1ccccc1[N+](=O)[O-])CC(C)(C)OC3 | -74.4* | ? | ? | i | ?
C=CCNC(=O)C1CCC(CNc2nc(=S)[nH]c3ccccc23)CC1 (configuration not stated) | 18.1 | 1.5% | i | i | 2.2%
O=C(CSc1nncs1)NCc1ccc(F)cc1 | 1.7 | 10.1% | i | i | 11.4%
Cc1ccc(-c2cc(C(=O)NCc3ccccn3)c3ccccc3n2)cc1C | -13.8 | ? | 14.6µM* | ? | ?
COc1ccccc1NC(=O)CN1C(=O)C2(SCC(=O)N2c2ccc(C)c(C)c2)c2ccccc21 (configuration not stated) | nt | nt | ? | 18.4µM* | nt
CCOc1ccccc1NC(=O)Nc1ccc2c(c1)OCO2 | ? | -13.0% | i | i | -14.2%
CCOC(=O)C1CCCN(C(=O)c2cc3c(-c4cccc(OC)c4)nn(C)c3s2)C1 (configuration not stated) | -8.0 | ? | 6.51µM* | ? | 18.4µM*
COc1ccc(NC(=S)N2CCN(C(c3ccccc3)c3ccccc3)CC2)c(OC)c1 | -59.4* | -1.6% | i | i | ?
C#CCOCCOCCOCCNc1nc(N2CCN(C(=O)CCCCCCCCCCNC(=O)[C@H](CCCCN)n3cc(C[C@@H](C)CC)nn3)CC2)nc(N2CCN(C(=O)CCCCCCCCCCNC(=O)[C@H](CCCCN)n3cc(C[C@@H](C)CC)nn3)CC2)n1 | -65.8* | ? | ? | ? | ?
COC(=O)[C@H](CC(C)C)NS(=O)(=O)NC(=O)OC(C)(C)C | nt | nt | i | i | nt
CCOC(=O)C1=CCC(c2ccccc2Cl)N(S(=O)(=O)c2ccc(C)cc2)C1 (configuration not stated) | 34.0 | -27.8% | ? | i | -26.1%
c1ccc(Cc2nnc(Sc3ccccc3)c3ccccc23)cc1 | -68.1* | ? | i | i | 11.2µM*
COc1ccc2c(c1)CC/C(=C/c1ccccn1)C2=O | ? | -22.8% | i | i | -22.9%
COc1ccccc1C(=O)Nc1ccc2c(c1)nc(CCNC(=O)c1ccco1)n2C | -19.8 | ? | ? | 1.64µM* | 4.61µM*
O=C(OCc1nc2ccc(Cl)cc2n1CCO)c1ccccc1C(=O)c1ccccc1 | -13.7 | 0.2% | 16.4µM* | i | -9.8%
O=C(Nc1ccc2c(c1)OCO2)c1cc(-c2ccc(Cl)cc2)on1 | nt | nt | i | i | nt
COc1cccc(OCC(=O)Nc2nnc3n2CCS3)c1 | nt | nt | i | i | nt
